Consider 13 compounds from ChEMBL document CHEMBL1961873, “Compounds: GSK PKIS; Assays: Nanosyn kinase panel” (2012).

Each structure is given as a SMILES string.

Assay [1] has as its target Casein kinase I isoform gamma-2 (Homo sapiens) (UniProt P78368). The following applies: at 1 µM.
Assay [2] deals with Casein kinase I isoform gamma-3 (Homo sapiens) (UniProt Q9Y6M4). The conditions noted are these: at 0.1 µM.
Assay [3] has the same target. The conditions noted are these: at 1 µM.
For assay [4], the target named is Cyclin-dependent kinase 1 (Homo sapiens) (UniProt P06493). The conditions noted are these: at 0.1 µM.
Chain of Cyclin-dependent kinase 1 (Homo sapiens) (P06493 whole entry, looked up): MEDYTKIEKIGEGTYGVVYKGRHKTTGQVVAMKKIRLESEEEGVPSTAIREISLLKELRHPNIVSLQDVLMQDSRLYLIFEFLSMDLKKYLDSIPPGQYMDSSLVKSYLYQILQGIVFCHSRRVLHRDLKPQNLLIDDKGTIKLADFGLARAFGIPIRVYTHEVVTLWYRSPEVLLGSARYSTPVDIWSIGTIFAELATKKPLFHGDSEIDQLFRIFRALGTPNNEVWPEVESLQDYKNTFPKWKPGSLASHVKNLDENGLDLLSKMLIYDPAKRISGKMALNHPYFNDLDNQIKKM
Assay [5] has the same target. The following applies: at 1 µM.
Assay [6] deals with Cyclin-dependent kinase 2 (Homo sapiens) (UniProt P24941). The conditions noted are these: at 0.1 µM.
For assay [7] the target is unchanged. The following applies: at 1 µM.
Assay [8] has the same target. The conditions noted are these: at 0.1 µM. The source holds these as a separate data set.
Assay [9] has the same target. The conditions noted are these: at 1 µM. This is another data set of the same source.
The target of assay [10] is T1, CDK3/Cyclin E (Homo sapiens) (UniProt P24864+Q00526). The conditions noted are these: at 0.1 µM.
T1 sequence (P24864 whole entry, looked up): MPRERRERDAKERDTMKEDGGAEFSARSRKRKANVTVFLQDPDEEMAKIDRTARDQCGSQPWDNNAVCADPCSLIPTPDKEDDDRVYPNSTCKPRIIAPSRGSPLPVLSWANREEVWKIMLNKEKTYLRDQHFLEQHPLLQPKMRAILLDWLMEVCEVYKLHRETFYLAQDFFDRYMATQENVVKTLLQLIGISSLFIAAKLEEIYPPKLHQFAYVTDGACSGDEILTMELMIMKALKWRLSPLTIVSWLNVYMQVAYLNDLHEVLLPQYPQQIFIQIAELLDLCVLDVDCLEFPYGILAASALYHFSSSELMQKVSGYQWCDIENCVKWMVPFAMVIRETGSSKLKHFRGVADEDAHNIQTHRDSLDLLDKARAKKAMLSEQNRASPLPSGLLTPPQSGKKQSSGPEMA
T1 sequence (Q00526 whole entry, looked up): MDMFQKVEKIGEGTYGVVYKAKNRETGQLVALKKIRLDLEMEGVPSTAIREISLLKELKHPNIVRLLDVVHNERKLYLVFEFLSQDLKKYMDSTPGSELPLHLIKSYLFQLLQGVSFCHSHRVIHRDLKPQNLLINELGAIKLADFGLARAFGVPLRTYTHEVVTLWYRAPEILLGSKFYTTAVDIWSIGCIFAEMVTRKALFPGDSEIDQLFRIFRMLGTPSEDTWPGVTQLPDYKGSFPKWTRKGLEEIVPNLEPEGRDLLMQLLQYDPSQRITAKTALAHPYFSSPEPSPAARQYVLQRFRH
In assay [11] the target is T1, CDK3/Cyclin E (Homo sapiens). The following applies: at 1 µM.
The target in assay [12] is Cyclin-dependent kinase 4 (Homo sapiens) (UniProt P11802). The following applies: at 0.1 µM.
Chain of Cyclin-dependent kinase 4 (Homo sapiens) (P11802 whole entry): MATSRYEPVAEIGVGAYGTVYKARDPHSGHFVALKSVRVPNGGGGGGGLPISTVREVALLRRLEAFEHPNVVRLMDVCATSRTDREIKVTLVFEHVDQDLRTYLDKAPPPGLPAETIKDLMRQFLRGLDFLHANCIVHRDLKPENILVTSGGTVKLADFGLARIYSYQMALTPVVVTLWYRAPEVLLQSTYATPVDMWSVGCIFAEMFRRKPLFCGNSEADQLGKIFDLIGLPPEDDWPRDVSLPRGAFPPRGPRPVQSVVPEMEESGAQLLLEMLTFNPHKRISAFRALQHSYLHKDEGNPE
Assay [13] has the same target. The conditions noted are these: at 1 µM.
In assay [14] the target is Cyclin-dependent kinase 5 (Homo sapiens) (UniProt Q00535). The conditions noted are these: at 0.1 µM.
Chain of Cyclin-dependent kinase 5 (Homo sapiens) (Q00535 whole entry, looked up): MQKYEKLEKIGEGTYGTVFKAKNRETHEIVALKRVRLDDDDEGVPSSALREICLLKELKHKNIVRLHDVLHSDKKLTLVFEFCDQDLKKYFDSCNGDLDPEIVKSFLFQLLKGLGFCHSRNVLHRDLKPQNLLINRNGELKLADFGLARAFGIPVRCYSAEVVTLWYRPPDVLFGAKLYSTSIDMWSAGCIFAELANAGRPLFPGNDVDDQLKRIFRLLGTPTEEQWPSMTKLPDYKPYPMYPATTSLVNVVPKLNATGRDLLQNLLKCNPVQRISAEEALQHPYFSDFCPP
Assay [15] has the same target. The conditions noted are these: at 1 µM.
The target of assay [16] is Cyclin-dependent kinase 6 (Homo sapiens) (UniProt Q00534). The following applies: at 0.1 µM.
Chain of Cyclin-dependent kinase 6 (Homo sapiens) (Q00534 whole entry): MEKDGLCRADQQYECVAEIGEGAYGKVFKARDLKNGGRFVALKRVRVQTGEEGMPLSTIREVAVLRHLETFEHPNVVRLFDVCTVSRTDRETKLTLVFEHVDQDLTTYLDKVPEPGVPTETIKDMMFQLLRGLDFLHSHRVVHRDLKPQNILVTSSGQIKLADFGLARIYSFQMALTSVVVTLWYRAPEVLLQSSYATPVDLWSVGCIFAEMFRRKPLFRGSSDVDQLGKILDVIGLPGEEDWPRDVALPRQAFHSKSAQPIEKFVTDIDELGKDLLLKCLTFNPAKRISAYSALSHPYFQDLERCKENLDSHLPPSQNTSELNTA
For assay [17] the target is unchanged. The conditions noted are these: at 1 µM.
Assay [18] addresses Dual specificity protein kinase CLK2 (Homo sapiens) (UniProt P49760). The following applies: at 0.1 µM.
The target is the same in assay [19]. The following applies: at 1 µM.
In assay [20] the target is Dual specificity protein kinase CLK3 (Homo sapiens) (UniProt P49761). The conditions noted are these: at 0.1 µM.
Chain of Dual specificity protein kinase CLK3 (Homo sapiens) (P49761 whole entry, looked up): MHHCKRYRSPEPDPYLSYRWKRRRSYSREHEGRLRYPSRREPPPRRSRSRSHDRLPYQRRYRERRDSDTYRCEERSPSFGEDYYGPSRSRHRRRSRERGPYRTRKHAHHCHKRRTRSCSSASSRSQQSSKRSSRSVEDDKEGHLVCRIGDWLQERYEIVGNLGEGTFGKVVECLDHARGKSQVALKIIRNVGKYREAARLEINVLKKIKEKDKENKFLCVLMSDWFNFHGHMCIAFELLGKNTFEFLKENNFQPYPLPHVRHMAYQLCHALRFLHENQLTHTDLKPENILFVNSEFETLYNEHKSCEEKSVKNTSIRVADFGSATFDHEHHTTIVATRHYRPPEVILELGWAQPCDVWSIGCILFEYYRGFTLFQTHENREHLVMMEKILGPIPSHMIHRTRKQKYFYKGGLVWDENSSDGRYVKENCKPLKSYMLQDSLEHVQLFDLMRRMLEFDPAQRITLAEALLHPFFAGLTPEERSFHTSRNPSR

Chain of Casein kinase I isoform gamma-3 (Homo sapiens) (Q9Y6M4 whole entry, looked up, canonical isoform): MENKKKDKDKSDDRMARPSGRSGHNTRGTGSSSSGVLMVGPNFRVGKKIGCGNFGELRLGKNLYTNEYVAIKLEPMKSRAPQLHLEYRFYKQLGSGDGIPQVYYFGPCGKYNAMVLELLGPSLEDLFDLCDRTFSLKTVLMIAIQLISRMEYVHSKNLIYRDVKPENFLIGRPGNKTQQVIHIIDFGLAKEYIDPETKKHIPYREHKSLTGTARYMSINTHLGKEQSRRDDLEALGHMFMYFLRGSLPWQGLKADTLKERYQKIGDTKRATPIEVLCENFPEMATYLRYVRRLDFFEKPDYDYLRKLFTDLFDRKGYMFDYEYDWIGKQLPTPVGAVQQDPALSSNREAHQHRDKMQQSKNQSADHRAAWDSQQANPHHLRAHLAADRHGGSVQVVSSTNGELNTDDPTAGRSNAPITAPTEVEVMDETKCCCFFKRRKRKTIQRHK
Chain of Dual specificity protein kinase CLK2 (Homo sapiens) (P49760 whole entry, looked up): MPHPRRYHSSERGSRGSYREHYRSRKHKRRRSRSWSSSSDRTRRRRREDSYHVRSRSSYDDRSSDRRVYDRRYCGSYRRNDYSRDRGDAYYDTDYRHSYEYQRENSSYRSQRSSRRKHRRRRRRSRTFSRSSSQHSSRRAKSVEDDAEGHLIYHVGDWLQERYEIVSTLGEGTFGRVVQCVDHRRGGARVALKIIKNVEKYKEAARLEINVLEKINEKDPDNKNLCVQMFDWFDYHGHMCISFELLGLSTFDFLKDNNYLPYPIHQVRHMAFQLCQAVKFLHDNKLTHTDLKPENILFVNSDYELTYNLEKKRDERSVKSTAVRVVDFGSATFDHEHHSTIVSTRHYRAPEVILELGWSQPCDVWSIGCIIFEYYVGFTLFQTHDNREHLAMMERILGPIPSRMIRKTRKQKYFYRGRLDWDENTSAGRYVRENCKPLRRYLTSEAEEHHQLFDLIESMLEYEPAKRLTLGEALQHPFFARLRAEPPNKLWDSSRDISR
Chain of Casein kinase I isoform gamma-2 (Homo sapiens) (P78368 whole entry, looked up, canonical isoform): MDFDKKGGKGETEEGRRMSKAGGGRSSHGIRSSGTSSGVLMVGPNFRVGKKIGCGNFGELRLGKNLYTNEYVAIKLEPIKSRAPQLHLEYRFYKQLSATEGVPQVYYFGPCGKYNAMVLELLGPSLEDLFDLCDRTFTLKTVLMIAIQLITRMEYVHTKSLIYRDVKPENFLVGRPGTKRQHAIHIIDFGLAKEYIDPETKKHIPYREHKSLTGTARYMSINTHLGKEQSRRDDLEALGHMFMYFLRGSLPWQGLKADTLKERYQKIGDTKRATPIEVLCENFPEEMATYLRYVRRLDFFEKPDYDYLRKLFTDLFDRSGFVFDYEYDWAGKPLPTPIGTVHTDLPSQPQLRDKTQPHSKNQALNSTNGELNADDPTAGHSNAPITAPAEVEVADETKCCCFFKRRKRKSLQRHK

Regarding `CN(C)CCCn1c(-c2nonc2N)nc2cnccc21`, the inhibition (in general, the drop in the measured response relative to a control, in per cent) turned out to be 4.54% in assay [1]; 1.5% in assay [2]; 3.26% in assay [3]; 1.58% in [4]; 2.19% in assay [5]; 2.53% in assay [6]. Also, the inhibition in assay [7] is -3.59%; in assay [8] it was 4.53%; in [9] it was 6.13%; in assay [10], 4.24%; in assay [11], -0.71%; in assay [12], 3.12%. For the same compound, the inhibition in [13] is 4.13%; in assay [14], 1.36%; in [15], 1.99%; in assay [16], -4.78%; in assay [17], 1.95%; in assay [18], 2.66%. Further, the inhibition in assay [19] was 2.51%; in assay [20] it was 1.05%.

For the compound `CS(=O)(=O)Nc1cccc(-c2ccc3c(NC(=O)C4CC4)n[nH]c3c2)c1`, the inhibition worked out at 0.91% in assay [1]; 0.37% in assay [2]; 1.22% in [3]; 1.04% in assay [4]; 3.4% in assay [5]; 1.58% in assay [6]. Moreover, the inhibition in assay [7] came to 6.73%; in [8], 1.31%; in [9] it was 4.6%; in assay [10], 2.08%; in assay [11] it was 3.8%; in assay [12], 0.3%. Also, the inhibition in [13] is 2.88%; in assay [14], 0.92%; in assay [15] it was 2.86%; in assay [16], -5.62%; in assay [17] it was 6.33%; in assay [18], 2.8%. The inhibition in assay [19] is 3.81%; in [20] it was -0.87%.

As for `CCS(=O)(=O)c1ccc(OC)c(Nc2ncc(-c3cccc(OC)c3)o2)c1`, the inhibition in assay [1] is 3.73%; in [2], 3.1%; in assay [3], 5.62%; in assay [4] it was -0.89%; in assay [5] it was 2.51%; in assay [6] it was 1.38%. In addition, the inhibition is 5.48% in assay [7]; 2.62% in [8]; 7.35% in [9]; 0.48% in assay [10]; 3.18% in [11]; 1.8% in assay [12]. Moreover, the inhibition in assay [13] was 3.35%; in assay [14], 0.02%; in [15], 1.71%; in [16], 3.87%; in [17], 5.07%; in assay [18], 34.8%. In addition, the inhibition in assay [19] is 86%; in assay [20], 2.36%.

With `CCS(=O)(=O)c1ccc(OC)c(Nc2nccc(N(C)c3ccc4c(C)n[nH]c4c3)n2)c1`, the inhibition came to 4.44% in assay [1]; 3.36% in assay [2]; 3.45% in assay [3]; 0.39% in [4]; 1.28% in assay [5]; 1.59% in assay [6]. In addition, the inhibition in [7] was 3.06%; in [8] it was 2.45%; in [9], 3.56%; in [10], 0.61%; in [11], -2.55%; in assay [12] it was 3.02%. Further, the inhibition was 4.42% in assay [13]; 0.13% in assay [14]; 0.33% in assay [15]; -0.16% in assay [16]; -1.74% in assay [17]; 0.8% in [18]. For the same compound, the inhibition in [19] amounted to 0.04%; in assay [20] it was 1.1%.

Consider `Nc1nccc(C#Cc2cncnc2Nc2ccc(OCc3cccc(F)c3)c(Cl)c2)n1`, for which the inhibition was found to be 3.89% in assay [1]; 3.42% in [2]; 3.02% in assay [3]; 0.61% in assay [4]; 2.58% in assay [5]; 1.73% in assay [6]. In addition, the inhibition in [7] is 1.37%; in assay [8] it was 3.74%; in assay [9], 5.25%; in [10], 1.09%; in [11], 0.78%; in [12] it was 3.03%. The inhibition in assay [13] is 4.61%; in assay [14], 1.09%; in [15], 1.9%; in assay [16], 3.61%; in assay [17], 2.5%; in [18], 2.79%. The inhibition is 14.2% in [19] and 1.85% in [20].

Take `Cc1cc(-c2ccccn2)cc(C)c1/C=C/c1cncc(-c2nn[nH]n2)c1`: the inhibition in [1] came to 6.46%; in [2] it was 2.01%; in assay [3] it was 4.69%; in [4] it was 3.71%; in assay [5], 5.82%; in [6], 2.14%. The inhibition in [7] is 2.77%; in assay [8] it was 3.02%; in [9], 7.32%; in [10], -2.85%; in assay [11], -2.71%; in assay [12], 6.05%. Also, the inhibition in assay [13] came out at 8.73%; in assay [14], 3.27%; in [15] it was 5.72%; in assay [16], 1.94%; in assay [17], 5.55%; in assay [18], 0.95%. Further, the inhibition in assay [19] is 1.77%; in assay [20] it was 0.5%.

For the compound `Cc1ccc2c(c1)/C(=N/Nc1ccc(S(N)(=O)=O)cc1)C(=O)N2`, the inhibition in [1] was 0.86%; in [2], 1.81%; in assay [3], -0.55%; in assay [4], 3.51%; in assay [5], 23.4%; in [6] it was 27%. The inhibition in assay [7] amounted to 69.6%; in assay [8] it was 35%; in assay [9], 74.2%; in assay [10], 14.9%; in [11] it was 57.3%; in [12] it was 1.36%. The inhibition is 16.9% in assay [13]; 9.16% in assay [14]; 45.2% in assay [15]; -2.12% in [16]; 36.9% in assay [17]; 1.98% in assay [18]. Further, the inhibition in [19] is 3.06%; in assay [20] it was -1.33%.

Turning to `CN1CCN(C(=O)c2ccc(NC(=O)Nc3ccc(N(C)c4ccnc(Nc5ccc(CS(C)(=O)=O)cc5)n4)cc3)cc2)CC1`, the inhibition in [1] was determined as 1.64%; in [2], 1.17%; in assay [3], 1.29%; in assay [4], 2.37%; in assay [5], 5.28%; in assay [6], 4.51%. The inhibition in assay [7] was 10.8%; in [8], 0.96%; in assay [9], 5.93%; in [10], -1.55%; in assay [11], 2.12%; in assay [12], 2.05%. The inhibition was 5.68% in [13]; 1.54% in assay [14]; 8.48% in assay [15]; -6.28% in [16]; 3.8% in [17]; 0.17% in assay [18]. Further, the inhibition in assay [19] was 3.57%; in assay [20], 0.18%.

For `COc1ccc2ncnc(Nc3ccc(OCc4ccccc4)cc3)c2c1`, the inhibition was 2.03% in assay [1]; -0.66% in assay [2]; 1.41% in assay [3]; 0.67% in [4]; 1.75% in assay [5]; 1.36% in assay [6]. For the same compound, the inhibition in assay [7] was -4.84%; in assay [8] it was 0.4%; in [9] it was 1.13%; in [10], 1.69%; in assay [11], -1.97%; in [12] it was 0.76%. Further, the inhibition is 0.15% in assay [13]; 0.36% in [14]; 0.72% in assay [15]; -0.31% in assay [16]; 1.08% in assay [17]; 1.07% in [18]. For the same compound, the results for the inhibition in assay [19] and in [20] were 0.25% and 0.35%, respectively.

With `Cc1ccc(C(=O)NC2CC2)cc1-c1ccc2[nH]ncc2c1`, the inhibition in [1] was -3.39%; in [2], -2.17%; in assay [3], -1.12%; in assay [4], 0.88%; in assay [5] it was 2.1%; in [6], 0.12%. In addition, the inhibition was 4.69% in [7]; -1.68% in assay [8]; 0.18% in assay [9]; -2.07% in [10]; 0.41% in [11]; -0.45% in assay [12]. Also, the inhibition in assay [13] is 1.78%; in assay [14], 0.3%; in [15] it was 2.44%; in assay [16] it was -4.81%; in assay [17], -2.84%; in assay [18], -1%. Moreover, the inhibition in assay [19] is 0.36%; in assay [20] it was -0.51%.

Take `CN(C)C(=O)O[C@@H]1CN[C@@H](C#Cc2cc3ncnc(Nc4ccc(OCc5cccc(F)c5)c(Cl)c4)c3s2)C1`: the inhibition in assay [1] turned out to be 5.93%; in [2] it was 0.73%; in [3], 5.49%; in [4] it was 0.38%; in [5], 0.19%; in [6] it was 0.82%. Moreover, the inhibition in assay [7] was 7.43%; in [8], 0.72%; in assay [9] it was 1.06%; in assay [10], 3.66%; in [11], -1.66%; in assay [12] it was 2.09%. The inhibition in assay [13] is 1.46%; in [14] it was 0.54%; in [15] it was 1.24%; in assay [16] it was -6.37%; in assay [17] it was 0.91%; in assay [18], 0.95%. The inhibition is -0.08% in [19] and -0.16% in assay [20].

On to `COc1cc(Nc2nccc(-c3cnn4ncccc34)n2)cc(OC)c1`, for which the inhibition in assay [1] came to 39.3%; in assay [2], 3.02%; in assay [3], 34.9%; in assay [4], 69.1%; in [5], 91.3%; in assay [6] it was 54.5%. Also, the inhibition in assay [7] came to 110%; in assay [8] it was 63.6%; in assay [9], 90%; in [10], 34.6%; in assay [11] it was 74.3%; in assay [12], 44.9%. The inhibition in assay [13] came to 78.5%; in [14] it was 63%; in assay [15], 90.1%; in [16], 24.9%; in assay [17] it was 76.1%; in [18], 99.2%. Moreover, the inhibition in assay [19] worked out at 99.9%; in [20], 36.5%.

Turning to `CC(C)c1ccc(Nc2nccc(-c3cnn4ncccc34)n2)cc1`, the inhibition in [1] came to 24.9%; in [2], 1.13%; in assay [3], 13.6%; in [4], 21.5%; in [5] it was 64%; in assay [6] it was 19.8%. The inhibition in assay [7] is 78.7%; in [8], 22.8%; in assay [9] it was 64.5%; in assay [10], 1.82%; in assay [11], 39%; in assay [12], 9.51%. In addition, the inhibition is 39.5% in assay [13]; 12.7% in assay [14]; 51.4% in [15]; 3.4% in [16]; 19.4% in [17]; 14% in assay [18]. Moreover, the results for the inhibition in assay [19] and in assay [20] were 65.3% and 3.13%, respectively.
